Active and inactive are the calls of the source. The calls were made as follows: active = hit-call score of the fitted dose curve at least 0.9, where 1 is the maximum; inactive = score below 0.9.
target: Myc proto-oncogene protein (Homo sapiens) (UniProt P01106); experiment: ATG_Myc_CIS: Attagene CIS-FACTORIAL HepG2 Assay for human Myelocytomatosis (Myc) Proto-Oncogene Transcription Factor (AID 2282990); details: HepG2, Attagene cis-reporter transcription factor activity; actives raise or lower the signal
Sequence (P01106 whole entry, looked up): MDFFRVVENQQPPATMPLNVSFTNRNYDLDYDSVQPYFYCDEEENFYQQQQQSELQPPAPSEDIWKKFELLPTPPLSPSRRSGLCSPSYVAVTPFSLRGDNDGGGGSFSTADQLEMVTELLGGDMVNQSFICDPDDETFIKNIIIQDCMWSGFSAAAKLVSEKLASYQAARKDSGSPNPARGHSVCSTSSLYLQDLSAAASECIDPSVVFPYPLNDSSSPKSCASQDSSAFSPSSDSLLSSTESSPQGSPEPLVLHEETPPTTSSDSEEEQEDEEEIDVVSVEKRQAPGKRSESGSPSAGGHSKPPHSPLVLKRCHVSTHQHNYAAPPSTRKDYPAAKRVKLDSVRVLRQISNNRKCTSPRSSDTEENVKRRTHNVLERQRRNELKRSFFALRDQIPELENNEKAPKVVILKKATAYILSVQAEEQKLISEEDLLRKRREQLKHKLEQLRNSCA
Method: ATG_CIS is a cell-based, multiplexed-readout assay that uses HepG2, a human liver cell line, with measurements taken at 24 hours after chemical dosing in a 24-well plate.ATG_Myc_CIS is one of 52 assay component(s) measured or calculated from the ATG_CIS assay. It is designed to make measurements of mRNA induction, a form of inducible reporter, as detected with fluorescence intensity signals by Reverse transcription polymerase chain reaction (RT-PCR) and Capillary electrophoresis technology.Data from the assay component ATG_Myc_CIS was analyzed into 1 assay endpoint. This assay endpoint, ATG_Myc_CIS, was analyzed with bidirectional fitting relative to DMSO as the negative control and baseline of activity. Using a type of inducible reporter, measures of mRNA for gain or loss-of-signal activity can be used to understand the reporter gene at the transcription factor-level as they relate to the gene MYC. Furthermore, this assay endpoint can be referred to as a primary readout, because this assay has produced multiple assay endpoints where this one serves a reporter gene function. To generalize the intended target to other relatable targets, this assay endpoint is annotated to the dna binding intended target family, where the subfamily is basic helix-loop-helix leucine zipper.
Human liver HepG2 cells are transiently transfected with multiple reporter transcription units (MRTUs) in 6-well plates using FuGene 6 reagent (Roche; 3 ml FuGene/1 mg DNA). The MRTU constructs are regulated by a cis-regulating element (promoter). […] A major difference between the CIS and TRANS system is that in CIS activities of endogenous TFs are measured, whereas the TRANS assay evaluates changes in activities of exogenous, chimeric NR-Gal4 proteins. […] At the end of 24 hour incubation, total RNA was isolated using TriZol reagent (Invitrogen). The isolated RNA is then reverse-transcribed using oligo(dT) primer and Mo-MLV reverse transcriptase (Invitrogen) with DNAse I (Ambion) treatment for 30 min. The one-tenth of the produced cDNA was amplified by PCR using Taq DNA polymerase (Invitrogen) and two reporter sequence-specific primers. The PCR products were fluorescently labeled by primer extension with 6-arboxyfluorescein (6-FAM) 5'-labeled reporter sequence-specific primer (2 min at 95 C, 20 s at 68 C and 10 min at 72 C) and these products were digested with 5U of HpaI (New England Biolabs) for 2h at 37 C. The fragments were purified using Qiaquick PCR columns (Qiagen), analyzed on an ABI 3130xL genetic analyzer (Applied Biosystems) with peak positions identified by using a set of X-rhodamine (ROX)-labeled MapMarker1000 molecular weight standards (BioVentures). The raw capillary electrophoresis data was processed using Attagraph software (Attagene).

outcome, inactive:
CCCCn1cc[n+](C)c1
c1ccc(CNc2ncnc3nc[nH]c23)cc1
CCC(C)NC(N)=O (stereo not given)
c1ccc2c(c1)Oc1ccccc1S2
CC1=CCCC(C)(C)C12CCC(C)O2 (stereo not given)
Nc1ccc(S(=O)(=O)Nc2cnc3ccccc3n2)cc1
C=C1CC[C@H]2C[C@@H]1C2(C)C
C1=CCC=C1
CCCCC(CC)COC(=O)CS (stereo not given)
Brc1ccc(Oc2ccc(Br)cc2)cc1
O=C(O)c1ccccc1C(=O)O
COC(=O)CCSCCC(=O)OC
CCCCCCOC(=O)CCCCCCCC(=O)OCCCCCC
OCCN(CCO)c1cccc(Cl)c1
OCCc1ccccn1
Cc1cc(C)c(S(=O)(=O)O)cc1N=Nc1cc(S(=O)(=O)O)c2ccccc2c1O
CCOC(=O)CC(=O)OCC
COc1ccccc1OCC(O)CO (stereo not given)
CC/C=C/CCO
CO[Si](CCCNCCN)(OC)OC
CC(=O)OC(C)(C)Cc1ccccc1
C=CN1CCCCCC1=O
C[Si](C)(C)O[Si](C)(C)O[Si](C)(C)C
NC(N)=Nc1nc(CSCCC(N)=NS(N)(=O)=O)cs1
O=C(O)c1nc(Cl)c(Cl)c(Cl)c1Cl
CC(=O)c1nccs1
CCCCCCC1CCCC(=O)O1 (stereo not given)
O=C(C1CCCCC1)N1CC(=O)N2CCc3ccccc3C2C1 (stereo not given)
CC(C)n1c(/C=C/[C@@H](O)C[C@@H](O)CC(=O)O)c(-c2ccc(F)cc2)c2ccccc21
CC(C)(C)NC(=O)[C@@H]1CN(Cc2cccnc2)CCN1C[C@@H](O)C[C@@H](Cc1ccccc1)C(=O)N[C@H]1c2ccccc2C[C@H]1O
CCCC(=O)OC/C=C(\C)CCC=C(C)C
CC[N+](CC)(CC(=O)Nc1c(C)cccc1C)Cc1ccccc1
O=C(O)/C=C/C(=O)O
Oc1ccc(Oc2ccccc2)cc1
COc1c2occc2cc2ccc(=O)oc12
CN(C)CCC(c1ccc(Cl)cc1)c1ccccn1 (stereo not given)
CCCCCC[C@@H](O)C/C=C\CCCCCCCC(=O)O
O=C1NC(=O)[C@@H]2CC=CC[C@H]12

AC50, active:
O=C1CCCCCCCCCCCCCC1 23.6 µM
C=CC(C)(CCC=C(C)C)OC(=O)c1ccccc1 (stereo not given) 131 µM

From PubChem BioAssay (EPA / NIEHS)
